APOBEC3A inh – blocks human APOBEC3A ssDNA deamination; P31941; recombinant A3A, FAM/TAMRA ssDNA deamination fluorescence; inhibition, % at 20 µM; actives 0.41% (n = 330,000);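 active = at least 40% inhibition at 20 µM here, with at most 30% in a related deaminase screen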;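 also: plate controls were A3A with DMSO for no effect and wells lacking A3A enzyme for full effect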
Target sequence (P31941 whole entry, looked up): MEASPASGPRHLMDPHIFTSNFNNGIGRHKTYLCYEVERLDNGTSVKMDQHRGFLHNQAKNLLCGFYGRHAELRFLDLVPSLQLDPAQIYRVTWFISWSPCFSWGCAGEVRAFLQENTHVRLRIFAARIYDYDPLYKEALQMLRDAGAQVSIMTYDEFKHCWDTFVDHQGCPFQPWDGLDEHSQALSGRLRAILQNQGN
APOBEC3G inh – blocks human APOBEC3G single-stranded DNA deamination | Q9HC16 | recombinant A3G, ssDNA deamination FAM/TAMRA fluorescence | inhibition, % at 20 µM | actives 0.28% (n = 330,000);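 active = inhibition of at least 40% at 20 µM, with no more than 30% in the related APOBEC3A deaminase screen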;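 also: plate controls were DMSO wells with A3G for no effect and wells lacking A3G enzyme for full effect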
Target sequence (Q9HC16 whole entry, looked up): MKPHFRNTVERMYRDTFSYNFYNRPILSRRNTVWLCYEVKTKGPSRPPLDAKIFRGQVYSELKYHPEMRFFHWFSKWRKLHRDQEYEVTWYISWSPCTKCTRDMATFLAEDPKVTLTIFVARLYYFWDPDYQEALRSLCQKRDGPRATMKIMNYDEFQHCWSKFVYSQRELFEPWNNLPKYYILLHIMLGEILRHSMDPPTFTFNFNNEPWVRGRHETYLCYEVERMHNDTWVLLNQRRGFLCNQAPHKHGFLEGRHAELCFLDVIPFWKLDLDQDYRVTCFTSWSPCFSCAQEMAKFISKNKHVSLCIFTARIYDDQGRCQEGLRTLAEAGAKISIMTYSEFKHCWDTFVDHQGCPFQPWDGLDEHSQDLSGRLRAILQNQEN
NadD inh – inhibitors of Staphylococcus aureus NadD | inhibition, % at 20 µM | actives 0.78% (n = 360,000) | purified NadD enzyme, colorimetric absorbance read-out; in the data active = inhibition above about 26%
H9c2 TAG inh – inhibitors of triacylglycerol accumulation; H9c2 cells, Nile Red lipid (TAG) fluorescence; cells loaded with 200 µM oleic acid; inhibition, % at 12.5 µM; actives 0.66% (n = 230,000); AID 651582;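 active = pattern-corrected inhibition of lipid staining of at least 50% with the nuclear-stain viability signal not falling by more than 50%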;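 also: 0% = DMSO wells and 100% = triacsin C control wells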
H9c2 protect – modulators protecting cardiomyocytes from myocardial damage; AID 588492; actives 0.63% (n = 360,000); protection from H2O2 cell death, % at 20 µM; H9c2 cardiomyocytes, H2O2 injury protection, ATPLite, 2 h;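 active = compounds giving at least 50% protection of heart cells from peroxide-induced death in the single-dose screen, raw or plate-pattern-corrected value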;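 also: 0% = DMSO wells with peroxide and 100% = DMSO wells without peroxide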
PfG6PD inh – PfG6PD (Plasmodium falciparum) enzyme inhibition; PfGluPho enzyme, NADPH resazurin-diaphorase fluorescence; inhibition, % at 20 µM; AID 504690; actives 0.78% (n = 350,000);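 active = inhibition reaching at least a set limit at 20 µM in the primary screen, cut at about 59% in these data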;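 also: 0% = DMSO wells with substrate and 100% = DMSO wells lacking glucose-6-phosphate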
NadD conf – NadD (S. aureus) inhibition, single concentration confirmation; inhibition, % at 20 µM; shares compounds with NadD inh; purified S. aureus NadD, colorimetric enzyme assay; actives 13% (n = 2,000); in the data active = inhibition mostly above about 42%, no sharp cut-off; inactive = mostly below about 42%
TAG conf – confirmation of triacylglycerol accumulation inhibitors | shares compounds with H9c2 TAG inh | H9c2 lipid accumulation, Nile Red fluorescence; cells loaded with 200 µM oleic acid | inhibition, % at 12.5 µM | actives 71% (n = 990) | AID 651629;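 active = mean inhibition across replicates of 40% or more; inactive = mean inhibition below 40%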;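 also: plate controls were DMSO only wells for no effect and Triacsin C treated wells for full effect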
An asterisk follows results filed as active. Rows were chosen to be rich in hits. Some 2.9% of all compounds tested hit in one or more screens of this group.

What do the screens show for `COc1cc(/C=N/n2c(-c3cc(C)[nH]n3)n[nH]c2=S)cc(OC)c1O`?
APOBEC3A inh: -1; APOBEC3G inh: 38; NadD inh: 2; H9c2 TAG inh: -1; H9c2 protect: 2; PfG6PD inh: 36

Results for CC(Nc1nc(Nc2ccc(F)cc2)nc(SCC(N)=O)n1)c1ccccc1 (stereo unspecified) ?
APOBEC3A inh: -4; APOBEC3G inh: -5; NadD inh: 2; H9c2 TAG inh: 7; H9c2 protect: 0; PfG6PD inh: 15

What do the screens show for `Cc1ccc(S(=O)(=O)c2nnn3c2nc(N2CCC(C(N)=O)CC2)c2ccccc23)cc1`?
APOBEC3A inh: -1; APOBEC3G inh: 1; NadD inh: 5; H9c2 protect: -1; PfG6PD inh: -10

What do the screens show for `Nc1c(Cl)cc(-c2csc(N3CCCC3c3nc4cc(Cl)c(N5CCCCC5)cc4n3CCCO)n2)cc1Cl` (stereo unspecified)?
APOBEC3A inh: -3; APOBEC3G inh: 9; NadD inh: 32*; H9c2 TAG inh: 93*; H9c2 protect: 2; PfG6PD inh: 21; NadD conf: 15; TAG conf: 128*

What do the screens show for `CCOc1ccc(C(=O)Nc2nnc(NC(=S)Nc3ccccc3)s2)cc1`?
APOBEC3A inh: 3; APOBEC3G inh: -3; NadD inh: 35*; H9c2 TAG inh: 51*; H9c2 protect: -26; PfG6PD inh: 6; NadD conf: 11; TAG conf: 42*

Results for CN(C(=O)COC(=O)CNC(=O)c1cccs1)c1c(N)n(Cc2ccccc2)c(=O)[nH]c1=O ?
APOBEC3A inh: -1; APOBEC3G inh: -2; NadD inh: 3; H9c2 TAG inh: -8; H9c2 protect: -3; PfG6PD inh: -2

How did Cc1ccc(Cn2c(C(C)Nc3nc(-c4ccc(Cl)c([N+](=O)[O-])c4)cs3)nc3cc(C(F)(F)F)ccc32)cc1 (stereo unspecified) do in these assays?
APOBEC3A inh: -6; APOBEC3G inh: -11; NadD inh: 37*; H9c2 TAG inh: 70*; H9c2 protect: -17; PfG6PD inh: 27; NadD conf: 37; TAG conf: 71*

How did Cc1oc(-c2cccc(Cl)c2)nc1CS(=O)(=O)CC(=O)NC1CCCC1 do in these assays?
APOBEC3A inh: -1; APOBEC3G inh: 0; NadD inh: 0; H9c2 protect: -2; PfG6PD inh: -15

How did COc1ccc(C2NCCc3c2[nH]c2ccccc32)cc1CSc1nc2ccccc2s1 (stereo unspecified) do in these assays?
NadD inh: 44*; H9c2 TAG inh: 57*; H9c2 protect: -20; PfG6PD inh: 8; NadD conf: 11; TAG conf: 51*

How did CCn1c(SCC(=O)Nc2nc(-c3ccc(C)cc3)cs2)nnc1-c1ccccc1O do in these assays?
APOBEC3A inh: -1; APOBEC3G inh: 1; NadD inh: 37*; H9c2 TAG inh: 80*; H9c2 protect: -20; PfG6PD inh: 15; NadD conf: 43*; TAG conf: 68*

Results for COc1ccc(C2=C(C=Nc3c(C)n(C)n(-c4ccccc4)c3=O)C(c3ccccc3C)c3ccccc3O2)cc1OC (stereo unspecified) ?
APOBEC3A inh: -1; APOBEC3G inh: 0; NadD inh: 34*; H9c2 TAG inh: 61*; H9c2 protect: -16; PfG6PD inh: -2; NadD conf: 12; TAG conf: 32

What do the screens show for `O=C(CCc1nc2ccccc2c(=O)[nH]1)Nc1cccc(S(=O)(=O)N2CCCCC2)c1`?
APOBEC3A inh: 14; APOBEC3G inh: -6; NadD inh: 1; H9c2 TAG inh: -3; H9c2 protect: 26; PfG6PD inh: 3

What do the screens show for `COc1ccc(-c2cc(CNc3nc(NC(C)C)nc4cc(-c5ccccc5)sc34)on2)cc1`?
NadD inh: 34*; H9c2 TAG inh: 96*; H9c2 protect: -28; NadD conf: 21; TAG conf: 79*

Results for O=C(NCCc1c[nH]c2ccccc12)C1CCC(Cn2c(=S)[nH]c3ccccc3c2=O)CC1 (stereo unspecified) ?
APOBEC3A inh: -1; APOBEC3G inh: -6; NadD inh: 33*; H9c2 TAG inh: 65*; H9c2 protect: 0; PfG6PD inh: -4; NadD conf: 25; TAG conf: 61*

Results for O=C(c1ccoc1)N1CCN(c2cc(-c3cccc(F)c3)nc3cc(-c4cccc(Cl)c4)nn23)CC1 ?
NadD inh: 45*; H9c2 TAG inh: 57*; H9c2 protect: -15; PfG6PD inh: 18; NadD conf: 6; TAG conf: 49*

Results for CCOC(=O)CN1C(=O)S/C(=C\c2ccc(-c3cccc(C(=O)O)c3C)o2)C1=O ?
APOBEC3A inh: 6; APOBEC3G inh: -5; NadD inh: -2; H9c2 TAG inh: -8; H9c2 protect: 5; PfG6PD inh: 16

What do the screens show for `O=C(Nc1ccccc1)c1nc[nH]c1C(=O)NCCCCCCNC(=O)c1[nH]cnc1C(=O)Nc1ccccc1`?
APOBEC3A inh: -5; APOBEC3G inh: -4; NadD inh: 32*; H9c2 TAG inh: 65*; H9c2 protect: 97*; PfG6PD inh: 12; NadD conf: -1; TAG conf: 73*

Results for Cc1ccc(CNC(=O)c2ccc(N3CCC4(CC3)CC(c3ccccc3)=NO4)c(NC(=O)c3ccc(Br)cc3)c2)cc1 ?
APOBEC3A inh: -3; APOBEC3G inh: -9; NadD inh: 36*; H9c2 TAG inh: 55*; H9c2 protect: 2; PfG6PD inh: 4; NadD conf: 13; TAG conf: 56*

How did COc1ccc(-n2nc3c(c2NC(=O)CCl)CSC3)cc1 do in these assays?
APOBEC3A inh: -2; APOBEC3G inh: -1; NadD inh: 7; H9c2 protect: -4; PfG6PD inh: 8

Results for CC(C)C(C)N(Cc1cccc(C(=O)O)c1)C(=O)c1ccc2ccccc2n1 (stereo unspecified) ?
APOBEC3A inh: 2; APOBEC3G inh: 0; NadD inh: -3; H9c2 TAG inh: 2; H9c2 protect: 0; PfG6PD inh: 14

How did CCOCCC(=O)Nc1ccc2c(c1)c(=O)n(C)n2C/C=C/c1ccccc1 do in these assays?
NadD inh: -1; H9c2 TAG inh: 53*; H9c2 protect: 2; TAG conf: 49*

How did COC(=O)c1c[nH]c2c1-c1cc(C(=O)OCc3ccccc3)n(S(=O)(=O)c3ccc(C)cc3)c1C(=O)C2=O do in these assays?
NadD inh: 23; H9c2 TAG inh: 90; H9c2 protect: -20; PfG6PD inh: 57

How did N#CCc1nc(C(c2ccccc2)c2ccccc2)no1 do in these assays?
APOBEC3A inh: -4; APOBEC3G inh: -9; NadD inh: 11; H9c2 protect: -2; PfG6PD inh: 21

High-throughput results as filed in PubChem.
